Results on eight compounds are retold here after PubChem BioAssay (NCI).

Test [1] can be described thus: NCI Yeast Anticancer Drug Screen. Data for the rad50 strain (AID 155).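 Further: 0% = growth of vehicle-only cultures of the same strain.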 Conditions: S. cerevisiae rad50 strain growth inhibition, stronger effect = higher value. The essentials:
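Growth of the mutant yeast was measured after compound exposure and referenced to vehicle-treated cultures.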

The nature of test [2]: NCI Yeast Anticancer Drug Screen. Data for the mec2-1 strain (AID 157). The settings on record: S. cerevisiae mec2-1 strain, stronger effect = higher value. A digest of the protocol: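 Mutant yeast (mec2-1) grown with compound; growth inhibition relative to vehicle control reported.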
Test [3] can be described thus: NCI Yeast Anticancer Drug Screen. Data for the sgs1 mgt1 strain (AID 161).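 Further: 0% = growth of cultures given vehicle only.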 The settings on record: S. cerevisiae sgs1 mgt1 strain, stronger effect = higher value. The essentials:
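This yeast growth screen uses a strain with defined DNA-repair lesions; compound-treated growth is compared with vehicle-treated growth.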

A short description of test [4]: NCI Yeast Anticancer Drug Screen. Data for the cln2 rad14 strain (AID 165).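 Further: 0% = growth equal to vehicle treated cultures.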 Conditions: S. cerevisiae cln2 rad14 strain, stronger effect = higher value. The essentials:
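Readout is yeast growth inhibition versus vehicle-treated controls, using a strain with cln2 and rad14 alterations exposed to compound.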

The nature of test [5]: NCI Yeast Anticancer Drug Screen. Data for the bub3 strain (AID 167). The settings on record: S. cerevisiae bub3 mutant strain, stronger effect = higher value. The essentials: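 Whole-cell yeast assay. The mutant strain was incubated with compounds, and growth inhibition was determined by comparison with vehicle-treated cells.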
A short description of test [6]: NCI Yeast Anticancer Drug Screen. Data for the mlh1 rad18 strain (AID 175). The settings on record: S. cerevisiae mlh1 rad18 strain growth inhibition, stronger effect = higher value. A digest of the protocol:
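Genetically defined yeast (DNA repair-deficient) exposed to compounds; growth inhibition determined relative to vehicle.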

[7] abbreviates: at 5.0 µM (retest, dose inferred, filed as 0.5).
[8] abbreviates: at 50.0 µM (retest, dose inferred, filed as 5.0).

Molecules are shown by their SMILES. Several values for one entry are separate records, joined by “and”; a condition that tells them apart may be missing. Equal entries are not always repeated. Compounds without any hit were thinned out: in the full panel of roughly 79,000, 15% have a hit. Where a structure was tested more than once in an assay, its records may differ in their call. Activity calls are given as the source filed them. No stated cut-off is given here; in the data, active means growth inhibition above about 70%; inactive means the rest.

On to `O=C1C(=Cc2ccc(O)cc2)N=C(c2ccccc2)N1n1c(-c2ccccc2)nc2ccccc2c1=O`, for which the growth inhibition is 2% (inactive) in test [1] (setting [7]); 39% (inactive) in test [1] (setting [8]); 71% (active) in test [1] (at 50.0 µM); -2% (inactive) in test [2] (setting [7]); 23% (inactive) in test [2] (setting [8]); 38.9% (inactive) in test [2] (at 50.0 µM). The growth inhibition in test [3] (setting [7]) was 9% (inactive); in test [3] (setting [8]) it was 29% (inactive); in test [3] (at 50.0 µM), 73.2% (active); in test [4] (setting [7]), 18% (inactive); in test [4] (setting [8]), 40% (inactive); in test [4] (at 50.0 µM), 44.9% (inactive). For the same compound, the growth inhibition in test [5] (setting [7]) was 12% (inactive); in test [5] (setting [8]), 57% (inactive); in test [5] (at 50.0 µM), 89.4% (active); in test [6] (setting [7]), 12% (inactive); in test [6] (setting [8]), 64% (inactive); in test [6] (at 50.0 µM), 91.8% (active).
With `CC12CCC3c4ccc(O)cc4CCC3C1CCC2S` (centres undefined), the growth inhibition in test [1] (setting [7]) is -4% (inactive); in test [1] (setting [8]), 96% (active); in test [1] (at 50.0 µM), -7.35% (inactive) and 96.5% (active); in test [2] (setting [7]) it was -31% (inactive); in test [2] (setting [8]), 97% (active); in test [2] (at 50.0 µM), -1.65% (inactive) and 49.3% (inactive). Besides, the growth inhibition is -19% (inactive) in test [3] (setting [7]); 97% (active) in test [3] (setting [8]); -2.95% (inactive) and 52.2% (inactive) in test [3] (at 50.0 µM); -3% (inactive) in test [4] (setting [7]); 96% (active) in test [4] (setting [8]); -5.3% (inactive) and 94.8% (active) in test [4] (at 50.0 µM). In addition, the growth inhibition in test [5] (setting [7]) was -9% (inactive); in test [5] (setting [8]), 97% (active); in test [5] (at 50.0 µM) it was 0.75% (inactive) and 98.1% (active); in test [6] (setting [7]) it was -26% (inactive); in test [6] (setting [8]), 95% (active); in test [6] (at 50.0 µM), -2.3% (inactive) and 96.3% (active).
On to `CC1=CC(C)(C)Nc2ccc(CSc3ccccc3)cc21`, for which the growth inhibition in test [1] (setting [7]) was 7% (inactive); in test [1] (setting [8]), 25% (inactive); in test [1] (at 50.0 µM) it was 8.1% (inactive) and 36.4% (inactive); in test [2] (setting [7]) it was -8% (inactive); in test [2] (setting [8]), -17% (inactive); in test [2] (at 50.0 µM), 11.9% (inactive) and 5.5% (inactive). The growth inhibition in test [3] (setting [7]) is -1% (inactive); in test [3] (setting [8]), 10% (inactive); in test [3] (at 50.0 µM) it was 12.4% (inactive) and 13.9% (inactive); in test [4] (setting [7]) it was -13% (inactive); in test [4] (setting [8]) it was 6% (inactive); in test [4] (at 50.0 µM) it was -1.1% (inactive) and 19.8% (inactive). Besides, the growth inhibition is -11% (inactive) in test [5] (setting [7]); 6% (inactive) in test [5] (setting [8]); 29.3% (inactive) and 60.9% (inactive) in test [5] (at 50.0 µM); 23% (inactive) in test [6] (setting [7]); 16% (inactive) in test [6] (setting [8]); 37.4% (inactive) and 15.6% (inactive) in test [6] (at 50.0 µM).
Regarding `CS(=O)(=O)OC1CC(n2ccc(=O)[nH]c2=O)OC1COC(c1ccccc1)(c1ccccc1)c1ccccc1` (centres undefined), the growth inhibition was -14% (inactive) in test [1] (setting [7]); 95% (active) in test [1] (setting [8]); 14.9% (inactive) and 97% (active) in test [1] (at 50.0 µM); -4% (inactive) in test [2] (setting [7]); 95% (active) in test [2] (setting [8]); -4.6% (inactive) and 97% (active) in test [2] (at 50.0 µM). The growth inhibition in test [3] (setting [7]) was -17% (inactive); in test [3] (setting [8]) it was 54% (inactive); in test [3] (at 50.0 µM), 11.3% (inactive) and 50.5% (inactive); in test [4] (setting [7]), 0% (inactive); in test [4] (setting [8]), 92% (active); in test [4] (at 50.0 µM), 2.9% (inactive) and 96.3% (active). Further, the growth inhibition in test [5] (setting [7]) is -3% (inactive); in test [5] (setting [8]), 86% (active); in test [5] (at 50.0 µM) it was 7.25% (inactive) and 97.8% (active); in test [6] (setting [7]), 0% (inactive); in test [6] (setting [8]), 97% (active); in test [6] (at 50.0 µM), 5.6% (inactive) and 97% (active).
Take `Fc1cccc(CSC(=S)Nc2ccc(F)c(F)c2)c1`: the growth inhibition was 12% (inactive) in test [1] (setting [7]); 99% (active) in test [1] (setting [8]); 99.6% (active) in test [1] (at 50.0 µM); 13% (inactive) in test [2] (setting [7]); 99% (active) in test [2] (setting [8]); 99.8% (active) in test [2] (at 50.0 µM). The growth inhibition is 10% (inactive) in test [3] (setting [7]); 99% (active) in test [3] (setting [8]); 99.7% (active) in test [3] (at 50.0 µM); -2% (inactive) in test [4] (setting [7]); 91% (active) in test [4] (setting [8]); 99.5% (active) in test [4] (at 50.0 µM). Besides, the growth inhibition was -2% (inactive) in test [5] (setting [7]); 95% (active) in test [5] (setting [8]); 99.7% (active) in test [5] (at 50.0 µM); 8% (inactive) in test [6] (setting [7]); 99% (active) in test [6] (setting [8]); 99.7% (active) in test [6] (at 50.0 µM).
For `Fc1ccc2nc3ccccc3nc2c1`, the growth inhibition in test [1] (setting [7]) was 3% (inactive); in test [1] (setting [8]), 40% (inactive); in test [1] (at 50.0 µM), 77.5% (active); in test [2] (setting [7]), 5% (inactive); in test [2] (setting [8]), 27% (inactive); in test [2] (at 50.0 µM), 49.2% (inactive). Moreover, the growth inhibition in test [3] (setting [7]) was 0% (inactive); in test [3] (setting [8]), 10% (inactive); in test [3] (at 50.0 µM), 22.6% (inactive); in test [4] (setting [7]) it was -6% (inactive); in test [4] (setting [8]), 10% (inactive); in test [4] (at 50.0 µM), 29.5% (inactive). The growth inhibition in test [5] (setting [7]) is 5% (inactive); in test [5] (setting [8]), 24% (inactive); in test [5] (at 50.0 µM), 42.5% (inactive); in test [6] (setting [7]), 2% (inactive); in test [6] (setting [8]), 27% (inactive); in test [6] (at 50.0 µM) it was 76.3% (active).
Consider `O=C1c2ccccc2C(=O)N1CC[P+](c1ccccc1)(c1ccccc1)c1ccccc1`, for which the growth inhibition in test [1] (setting [7]) is 48% (inactive); in test [1] (setting [8]), 79% (active); in test [1] (at 50.0 µM), 70.5% (active) and 58.6% (inactive); in test [2] (setting [7]), 36% (inactive); in test [2] (setting [8]), 87% (active); in test [2] (at 50.0 µM) it was 58.5% (inactive) and 46.8% (inactive). In addition, the growth inhibition in test [3] (setting [7]) is 20% (inactive); in test [3] (setting [8]) it was 69% (inactive); in test [3] (at 50.0 µM), 63.5% (inactive) and 62.5% (inactive); in test [4] (setting [7]), -5% (inactive); in test [4] (setting [8]) it was 47% (inactive); in test [4] (at 50.0 µM), 20.8% (inactive) and 40% (inactive). Further, the growth inhibition in test [5] (setting [7]) was 30% (inactive); in test [5] (setting [8]), 79% (active); in test [5] (at 50.0 µM), 57.9% (inactive) and 43.3% (inactive); in test [6] (setting [7]), 43% (inactive); in test [6] (setting [8]) it was 85% (active); in test [6] (at 50.0 µM), 63.1% (inactive) and 54.9% (inactive).
For `OC(CN1CCCC2CCCCC21)c1cc2ccccc2c2ccccc12` (centres undefined), the growth inhibition in test [1] (setting [7]) is 0% (inactive) and -2% (inactive); in test [1] (setting [8]), 97% (active) and 99% (active); in test [1] (at 50.0 µM), 98.7% (active) and 98.5% (active); in test [2] (setting [7]), 20% (inactive) and -4% (inactive); in test [2] (setting [8]), 80% (active) and 99% (active); in test [2] (at 50.0 µM), 98.4% (active). Besides, the growth inhibition in test [3] (setting [7]) was -21% (inactive) and -6% (inactive); in test [3] (setting [8]), 98% (active) and 99% (active); in test [3] (at 50.0 µM) it was 98.9% (active) and 98% (active); in test [4] (setting [7]), -2% (inactive); in test [4] (setting [8]), 94% (active) and 99% (active); in test [4] (at 50.0 µM), 99% (active) and 98.2% (active). For the same compound, the growth inhibition in test [5] (setting [7]) was 0% (inactive) and -3% (inactive); in test [5] (setting [8]), 91% (active) and 99% (active); in test [5] (at 50.0 µM), 99.2% (active) and 99% (active); in test [6] (setting [7]), 13% (inactive) and 2% (inactive); in test [6] (setting [8]), 99% (active); in test [6] (at 50.0 µM), 99.2% (active) and 99% (active).
